This is an account of results in PubChem BioAssay (Tox21).

Assay [1] is described as follows: qHTS assay to identify small molecule antagonists of the glucocorticoid receptor (GR) signaling pathway - cell viability counter screen (AID 720693). Further: nearly all actives have a fitted effect of over 55% in size. Further: potency means the concentration at half of the fitted maximal effect. Background: Quantitative high-throughput screening tests each substance at several concentrations.
The nature of assay [2]: qHTS assay for identifying genotoxic compounds that show differential cytotoxicity against isogenic chicken DT40 cell lines with known DNA damage response pathways - wild type cell line (AID 743012). Further: nearly all actives have a fitted effect of over 60% in size. Further: potency means the concentration at half of the fitted maximal effect. An outline of the steps:
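Luminescent ATP viability signal (CellTiter-Glo, 30 min RT) recorded after wild type DT40 cells were incubated with compounds for 40 h at 37 C/5% CO2.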

The nature of assay [3]: qHTS assay for identifying genotoxic compounds that show differential cytotoxicity against isogenic chicken DT40 cell lines with known DNA damage response pathways - Rev3 mutant cell line (AID 743014). Further: nearly all actives have a fitted effect of over 55% in size. Further: potency means the concentration at half of the fitted maximal effect.
Assay [4] in a line: qHTS assay for identifying genotoxic compounds that show differential cytotoxicity against isogenic chicken DT40 cell lines with known DNA damage response pathways - Rad54/Ku70 mutant cell line (AID 743015). Further: nearly all actives have a fitted effect of over 60% in size. Further: potency means the concentration at half of the fitted maximal effect.
Assay [5] is described as follows: qHTS assay to identify small molecule antagonists of the androgen receptor (AR) signaling pathway - cell viability counter screen (AID 743033; further: nearly all actives have a fitted effect of over 45% in size; further: potency means the concentration at half of the fitted maximal effect).
A short description of assay [6]: qHTS assay to identify small molecule antagonists of the androgen receptor (AR) signaling pathway using the MDA cell line - cell viability counter screen (AID 743041; further: nearly all actives have a fitted effect of over 45% in size; further: potency means the concentration at half of the fitted maximal effect). An outline of the steps: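 In this qHTS counter assay, fluorescence intensity after CellTiter-Fluor addition indicated viability of MDA-kb2 AR-luc cells given compounds and R1881 for 16 h at 37C.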

A short description of assay [7]: qHTS assay to identify small molecule antagonists of the thyroid receptor (TR) signaling pathway - cell viability counter screen (AID 743064). Further: nearly all actives have a fitted effect of over 50% in size. Further: potency means the concentration at half of the fitted maximal effect. In a few lines:
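CellTiter-Fluor readout, 30 min at 37 °C/5% CO2, following 23.5 h incubation of GH3.TRE-Luc cells with test compound and 1 nM T3 (final).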

A short description of assay [8]: qHTS assay to identify small molecule antagonists of the thyroid receptor (TR) signaling pathway (AID 743065). Further: nearly all actives have a fitted effect of over 55% in size. Further: potency means the concentration at half of the fitted maximal effect. In a few lines: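 GH3.TRE-Luc rat pituitary cells carrying two TR response elements driving luciferase were plated for 4 h, given compound plus 1 nM T3 (final), and incubated 23.5 h at 37 C. ONE-Glo luminescence measured reporter inhibition; CellTiter-Fluor fluorescence tracked cytotoxicity.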

Assay [9] concerns thyroid hormone receptor (rat, GH3 cells). The assay can be described thus: qHTS assay to identify small molecule agonists of the thyroid receptor (TR) signaling pathway (AID 743066; calls by dose curve).
The target of assay [10] is Estrogen receptor (Homo sapiens) (UniProt P03372). The assay is described as follows: qHTS assay to identify small molecule antagonists of the estrogen receptor alpha (ER-alpha) signaling pathway (AID 743069; active means well fitted curve in the direction sought with a large enough effect in the signal ratio in the repeat runs, not every such curve was filed as active; inconclusive means weak or mixed curves, or effect the other way; inactive means no such curve, though single readings can be large or run the other way; the % refers to the signal ratio). An outline of the steps: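 A 17beta-estradiol challenge was applied right after compound transfer to ER-alpha-UAS-bla HEK293 cells previously kept in charcoal-stripped serum. Plates stood 18 hr at 37C and 5% CO2; fluorescence was read following 2 hr FRET substrate loading at room temperature.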
Chain of Estrogen receptor (Homo sapiens) (P03372 whole entry, looked up): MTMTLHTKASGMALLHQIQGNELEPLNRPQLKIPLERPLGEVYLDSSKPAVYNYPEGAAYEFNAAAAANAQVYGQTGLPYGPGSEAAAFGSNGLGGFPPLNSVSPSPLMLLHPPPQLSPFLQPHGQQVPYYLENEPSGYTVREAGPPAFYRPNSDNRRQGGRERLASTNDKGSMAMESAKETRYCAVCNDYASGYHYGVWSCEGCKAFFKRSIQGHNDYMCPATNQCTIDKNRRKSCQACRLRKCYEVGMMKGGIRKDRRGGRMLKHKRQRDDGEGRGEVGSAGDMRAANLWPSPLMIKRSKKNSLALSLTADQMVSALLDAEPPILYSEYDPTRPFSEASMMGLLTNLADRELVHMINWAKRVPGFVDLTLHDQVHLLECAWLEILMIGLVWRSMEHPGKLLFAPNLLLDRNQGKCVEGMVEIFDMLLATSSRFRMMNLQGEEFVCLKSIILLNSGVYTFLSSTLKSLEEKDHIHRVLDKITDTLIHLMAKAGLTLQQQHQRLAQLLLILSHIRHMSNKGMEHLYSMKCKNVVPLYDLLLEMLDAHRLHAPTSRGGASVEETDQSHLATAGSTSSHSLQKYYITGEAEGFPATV

Assay [11] is described as follows: qHTS assay to identify small molecule antagonists of the estrogen receptor alpha (ER-alpha) signaling pathway - cell viability counter screen (AID 743074; calls by dose curve;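 further: HEK293 cells carrying ER-alpha-UAS-bla reporter stimulated with 17beta-estradiol; nearly all actives have a fitted effect of over 45% in size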; further: potency means the concentration at half of the fitted maximal effect).
Assay [12] concerns the target Estrogen receptor (Homo sapiens) (UniProt P03372). The assay can be described thus: qHTS assay to identify small molecule agonists of the estrogen receptor alpha (ER-alpha) signaling pathway (AID 743075; calls by dose curve;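 further: HEK293 GripTite cells with ER-alpha and UAS-driven beta-lactamase reporter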; further: potency means the concentration at half of the fitted maximal effect).
For assay [13] the target is unchanged. The assay can be described thus: qHTS assay to identify small molecule agonists of the estrogen receptor alpha (ER-alpha) signaling pathway using the BG1 cell line (AID 743079). Further: nearly all actives have a fitted effect of over 20% in size. Further: potency means the concentration at half of the fitted maximal effect.
Assay [14] can be described thus: qHTS assay to identify small molecule antagonists of the estrogen receptor alpha (ER-alpha) signaling pathway using the BG1 cell line (AID 743080; calls by dose curve;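 further: BG1 cells stimulated with 17beta-estradiol alongside compound; nearly all actives have a fitted effect of over 25% in size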). The conditions noted are these: BG1Luc4E2 ERE-luciferase antagonist mode, luminescence; activity change, negative = inhibition: at 70.3 µM (top of the series). In a few lines: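 BG1-Luc-4E2 cells (endogenous full-length ER-alpha, 4xERE luciferase) hormone-starved 5 days in charcoal-stripped FBS, plated 4,000/well for 24 h, then compound plus 17beta-estradiol for 21.5 h at 37 C; ONE-Glo luminescence read.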

The nature of assay [15]: qHTS assay to identify small molecule antagonists of the estrogen receptor alpha (ER-alpha) signaling pathway using the BG1 cell line - cell viability counter screen (AID 743081).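 Further: compound given together with 17beta-estradiol as the ER stimulus; nearly all actives have a fitted effect of over 45% in size.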 Further: potency means the concentration at half of the fitted maximal effect.
The next assay has as its target Aromatase (Homo sapiens) (UniProt P11511). The assay can be described thus: qHTS assay to identify aromatase inhibitors (AID 743083). Further: nearly all actives have a fitted effect of over 55% in size. Further: potency means the concentration at half of the fitted maximal effect.

Values joined by “and” are separate entries in the source; they are usually repeats but may differ in a detail not shown here. Equal values may be shown once. A structure can be active in one record and inactive in another. Active and inactive are the calls of the source. Unless noted, the call rests on the fitted dose curve; in most records, active means well fitted curve in the direction sought with a large enough effect in the repeat runs; inconclusive means weak or mixed curves; inactive means no such curve, though single readings can be large; an effect the other way counts as inactive or inconclusive.
On the % scale 0 is the no-effect control and ±100 the full control effect.

Chain of Aromatase (Homo sapiens) (P11511 whole entry, looked up): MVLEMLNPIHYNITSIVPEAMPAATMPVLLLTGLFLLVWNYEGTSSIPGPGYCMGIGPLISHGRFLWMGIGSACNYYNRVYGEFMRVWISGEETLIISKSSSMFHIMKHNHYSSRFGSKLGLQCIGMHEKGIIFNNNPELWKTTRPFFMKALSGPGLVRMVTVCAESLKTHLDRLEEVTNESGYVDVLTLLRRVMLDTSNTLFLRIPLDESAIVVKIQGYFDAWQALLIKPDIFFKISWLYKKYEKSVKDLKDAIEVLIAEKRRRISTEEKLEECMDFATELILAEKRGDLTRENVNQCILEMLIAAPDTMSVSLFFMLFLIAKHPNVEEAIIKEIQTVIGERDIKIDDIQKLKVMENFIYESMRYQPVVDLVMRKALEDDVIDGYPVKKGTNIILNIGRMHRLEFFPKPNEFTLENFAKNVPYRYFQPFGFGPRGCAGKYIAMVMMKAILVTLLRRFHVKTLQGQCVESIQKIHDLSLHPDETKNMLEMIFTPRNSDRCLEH

For the compound `Cc1cccc(C)c1`, the Potency entry in [1], in [2], in [3], in assay [4], in assay [5] and in assay [6] was “inactive” throughout. For the same compound, the Potency entry in [7], in assay [8], in [9], in assay [10], in assay [11] and in assay [14] was “inactive” each time. Also, the Potency result (in assay [15]; with Aromatase (Homo sapiens)) was “inactive” in each case. Also, the Potency result in assay [12] is “inactive and 1.34 µM [inconclusive] (active)”; in [13], “inactive and 26.5 µM (active)”.
As to `CCCCCCCCCCCCCCCC[N+](C)(C)Cc1ccccc1`, the Potency is 21.3 µM (active) and 22.6 µM (active) and 35.3 µM (active) in assay [1]; 596 nM (active) and 794 nM (active) and 350 nM (active) in assay [2]; 750 nM (active) and 631 nM (active) and 783 nM (active) in assay [3]; 668 nM (active) and 891 nM (active) and 1.39 µM (active) in assay [4]; 16.9 µM (active) and 17.9 µM (active) and 17.7 µM (active) in [5]; 35.5 µM (active) and 27.8 µM (active) in [6]. For the same compound, the Potency in assay [7] is 18.8 µM (active) and 14.1 µM (active) and 24.8 µM (active); in [8], 11.9 µM (active) and 8.91 µM (active) and 22.1 µM (active); in assay [11], 19 µM (active) and 25.3 µM (active) and 31.4 µM (active); with Aromatase (Homo sapiens) it was 26.6 µM (active) and 50.1 µM (active) and 27.8 µM (active). The Potency entry in assay [9], in [12] and in assay [15] was “inactive” throughout. For the same compound, the activity change, negative = inhibition in [14] was -23.2% (active).
Consider `CN1CCC[C@H]1c1cccnc1`, for which the Potency entry in [1], in assay [2], in [3], in assay [4], in assay [5] and in [6] was “inactive” throughout. The Potency result in [7], in assay [8], in assay [9], in assay [11], in assay [14] and in assay [15] was “inactive” in each case. Further, in the assay with Aromatase (Homo sapiens), the Potency entry is “inactive”.
As for `CCN(CC)C(=O)c1cccc(C)c1`, the Potency result in assay [1], in [2], in assay [3], in assay [4], in [5] and in assay [6] was “inactive” in each case. Also, the Potency entry in [7], in assay [8], in assay [9], in assay [10], in assay [11] and in assay [14] was “inactive” throughout. For the same compound, the Potency entry (in [15]; in the assay with Aromatase (Homo sapiens)) was “inactive” throughout. Also, the Potency was 21.3 µM [inconclusive] (active) and inactive in assay [12]; 2.66 µM (active) and inactive in [13].
Consider `Cc1ncc([N+](=O)[O-])n1C`, for which the Potency result in assay [1], in assay [2], in [3], in assay [4], in [5] and in assay [6] was “inactive” throughout. The Potency entry in assay [7], in assay [8], in [9], in [10], in assay [11] and in [12] was “inactive” throughout. The Potency result (in [13]; in [14]; in assay [15]; with Aromatase (Homo sapiens)) was “inactive” each time.
`C=CCc1ccc(O)c(OC)c1`: the Potency result in [1], in assay [2], in assay [3], in assay [4], in assay [5] and in assay [6] was “inactive” each time. The Potency entry in assay [7], in assay [10], in [11], in [12], in [13] and in [14] was “inactive” each time. For the same compound, the Potency result (in assay [15]; with Aromatase (Homo sapiens)) was “inactive” in each case.
Consider `CN1CCc2cccc3c2[C@H]1Cc1ccc(O)c(O)c1-3`, for which the Potency result in assay [1], in assay [6], in assay [10], in assay [11] and in [12] was “inactive” throughout. The Potency in assay [2] was 9.44 µM (active) and 15.5 µM (active) and 12.8 µM (active); in assay [3], 11.9 µM (active) and 6.93 µM (active) and 9.09 µM (active); in [4], 16.8 µM (active) and 12.3 µM (active) and 8.1 µM (active); in assay [5], 55.5 µM (active); in assay [7], 29.8 µM (active) and 49.1 µM (active) and 22.8 µM (active); in [15] it was 69.3 µM (active). Besides, in the assay with Aromatase (Homo sapiens), the Potency was 21.9 µM (active) and 11.4 µM (active).
Take `NS(=O)(=O)O`: the Potency entry in assay [1], in assay [2], in [3], in assay [4], in assay [5] and in [6] was “inactive” in each case. For the same compound, the Potency result (in assay [7]; in assay [8]; in assay [9]; in [11]; in assay [15]; with Aromatase (Homo sapiens)) was “inactive” in each case.
With `CNNCc1ccc(C(=O)NC(C)C)cc1`, the Potency result in assay [1], in [2], in assay [3], in assay [4], in [5] and in assay [6] was “inactive” in each case. The Potency result (in assay [7]; in [8]; in assay [9]; in assay [11]; in assay [15]; in the assay with Aromatase (Homo sapiens)) was “inactive” throughout.
As to `O=C1NC(=O)C(c2ccccc2)(c2ccccc2)N1`, the Potency entry in [1], in [2], in assay [3], in assay [4], in assay [5] and in assay [6] was “inactive” each time. Moreover, the Potency result (in [7]; in assay [8]; in [9]; in assay [11]; in assay [15]; with Aromatase (Homo sapiens)) was “inactive” each time.
Consider `O=C(O)c1ccccc1`, for which the Potency result in assay [1], in [2], in assay [3], in [4], in assay [5] and in [6] was “inactive” each time. Also, the Potency result in assay [7], in assay [10], in assay [11], in assay [12], in assay [14] and in assay [15] was “inactive” each time. For the same compound, the Potency result in the assay with Aromatase (Homo sapiens) is “inactive”. Moreover, in [13], the Potency is 5.1 µM (active) and inactive.
As to `C[C@](N)(Cc1ccc(O)c(O)c1)C(=O)O`, the Potency entry in assay [1], in assay [2], in assay [5], in [6], in assay [7] and in assay [9] was “inactive” each time. The Potency result (in [11]; in [15]; with Aromatase (Homo sapiens)) was “inactive” each time. Further, the Potency result in assay [3] is “inactive and 61.6 µM (active) and 60.9 µM (active)”; in [4], “inactive and 60.9 µM (active)”.
As to `CC(O)(P(=O)(O)O)P(=O)(O)O`, the Potency entry in assay [1], in [2], in assay [3], in assay [4], in assay [5] and in assay [6] was “inactive” in each case. In addition, the Potency entry (in assay [7]; in assay [9]; in [11]; in [15]; in the assay with Aromatase (Homo sapiens)) was “inactive” each time.
